Measurements: PubChem BioAssay AID488965 (Broad Institute, 2010)
Out of some 340,000 compounds screened, about 210 (0.062%) were called active. The sample as a whole holds a higher share of actives than the screen did. A number with no mark means an inactive call. Cut-off read from the data, not from the text of the source: active = inhibition above about 30% (passing the limit was not always enough); inconclusive = no clear call, values can overlap the other calls.

The compounds below were run on PvdQ acylase [Pseudomonas aeruginosa LESB58] (assay: P. aeruginosa PvdQ acylase inhibitors, primary screen, biochemical, fluorescence, plate reader and imaging, single point (AID 488965;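 note: 0% = vehicle neutral wells and 100% = reference inhibitor wells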)). Settings: purified PvdQ acylase, at 10 µM, active compounds read high.
COc1ccc(S(=O)(=O)N2C[C@H]3CON(C)[C@H]3C[C@H]2c2cccc(Br)c2)cc1 was tested, and the inhibition was 4.46%. CC1CCCCC1NCC(=O)Nc1ccccc1C(=O)Nc1ccccc1 (configuration not stated) showed an inhibition of -4.86%. In the case of CCCCN1CC(COc2ccccc2)Oc2cccc(F)c2S1(=O)=O (configuration not stated), the inhibition is reported as -16%. In the case of CCOc1cccc(OCCCOc2cccc3cccnc23)c1, the inhibition is reported as -17.7%. Work on O=C(COC(=O)/C=C/c1cccs1)NC1CCCCC1 yielded an inhibition of -1.95%. For CCc1ccccc1S(=O)(=O)Cc1ccc(C(=O)NCCc2ccccc2)o1, the inhibition was -14.5%. Work on Cc1ccc(S(=O)(=O)N2CCCCC2)cc1C(=O)N(C)CC(=O)Nc1cccc(F)c1 yielded an inhibition of 2.44%. For CCC(C)(C)NC(=O)c1cc([N+](=O)[O-])ccc1N1CCCCC1, the inhibition was 38.9% (active). O=C(O)c1ccc(OCC2CCCO2)cc1 (configuration not stated) was tested, and the inhibition was -9.45%. O=C(CCCN1C(=O)CSc2ncccc21)N1CCN(c2cccc(C(F)(F)F)c2)CC1 showed an inhibition of -3.29%. For c1cc(-n2cnnn2)ccc1NC1=NCCC1, the inhibition was -15.4%. For CC1Cc2ccccc2N1S(=O)(=O)c1ccc(Cl)nc1 (configuration not stated), the inhibition was 24.3%. O=C(Nc1ccc(OCC(=O)N2CCOCC2)cc1)c1cc(F)c(F)cc1Cl gave an inhibition of -15.7%. CCc1ccc(CNC(=O)C2CCN(c3nnc(C)c4c(C)n(-c5ccc(C)cc5)nc34)CC2)cc1 was tested, and the inhibition was -8.9%. Compound Cc1ccc(N(C(=O)Cc2cccs2)C2C=CS(=O)(=O)C2)cc1Cl (configuration not stated) has an inhibition of -5.8%. With O=C(c1ccc(-c2ccccc2)cc1)C1CCCN(C(=O)c2cncs2)C1 (configuration not stated) the inhibition was 46.5% (active). Work on OCCn1c(-c2ccccc2)csc1=Nc1ccccc1 yielded an inhibition of -14.6%. c1ccc2cc(CCCc3cc4ccccc4cn3)ncc2c1 gave an inhibition of 21.2%. With CC(C)=CCC/C(C)=C/C(=O)O the inhibition was -3.82%. O=C(NCCc1ccccc1)C1CCC(Cn2c(=O)c3ccccc3n(Cc3cccnc3)c2=O)CC1 (configuration not stated) showed an inhibition of -13.5%. For CC(NC(=S)NNS(=O)(=O)c1ccc(C(C)(C)C)cc1)c1ccccc1 (configuration not stated), the inhibition was -8.37%. For Cc1nc2ccccc2c(=O)n1-c1ccc(F)c(NC(=O)c2cccs2)c1, the inhibition was 4.62%. Cc1ccc(S(=O)(=O)N[C@@H](Cc2ccccc2)C(=O)N2CCC(C(=O)N[C@H](C(=O)O)C(C)O)CC2)cc1 (some centres not stated) showed an inhibition of -16.1%. With COC(=O)C[n+]1cccc2ccccc21 the inhibition was -19.7%. For Cc1cc(NC(=O)c2ccccc2C)no1, the inhibition was 11.3%. Cc1nn(CCOc2ccc(Br)cc2)c(C)c1[N+](=O)[O-] showed an inhibition of -14%. For O=C(/C=C/c1ccc(Cl)c([N+](=O)[O-])c1)c1ccc(O)cc1, the inhibition was 42% (active). Work on Cc1ccc(NC(=O)c2nc[nH]c2C(=O)N2CCCCC2)c(C(=O)c2ccccc2)c1 yielded an inhibition of 6.08%. For C[C@@]12C(=O)N(c3cccc(Br)c3)C(=O)N1[C@H](c1ccc(Cl)cc1)[C@@H]1C(=O)N(C3CCCCC3)C(=O)[C@@H]12, the inhibition was -10.3%. In the case of COc1cc(OC)cc(-c2cc3ccc(F)cc3cn2)c1, the inhibition is reported as 8.09%. In the case of Cc1cccn2c(CN(C)C3CCCc4ccccc43)c(C(=O)N3CCOCC3)nc12 (configuration not stated), the inhibition is reported as -1.38%. Work on CCN1CCN(c2ccc([N+](=O)[O-])cc2C(=O)c2ccc(Cl)cc2)CC1 yielded an inhibition of -6.71%. CN(C)c1ccc(/C=C/C(=O)c2ccc(O)cc2)cc1[N+](=O)[O-] gave an inhibition of -3.3%. With COc1ccc(-c2cc3ncccc3cn2)cc1 the inhibition was 48.1% (active). O=C1C=CC(=O)N1c1ccc(N2CCCCC2)cc1 gave an inhibition of -13.5%. Work on CCOc1ccc(-c2noc(CCC(=O)NC3CCCC3)n2)cc1OC yielded an inhibition of 3.89%. For CC1(C)Cc2cccc(OCC(=O)N3CCN(c4ccc([N+](=O)[O-])cc4)CC3)c2O1, the inhibition was 3.43%. Cc1ccc(CNS(=O)(=O)CCNC(=O)c2ccccc2)cc1 was tested, and the inhibition was 0.203%. Work on CCCC1CC(C)(C(=O)Cn2[nH]c(=O)ccc2=O)OC1=O (configuration not stated) yielded an inhibition of -24.8%. For COc1ccc(CCNC(=O)COc2cc(C)cc3oc(=O)c(C)c(C)c23)cc1OC, the inhibition was -16.2%. Work on CN(C)c1ccc(/C=C/C(=O)c2ccc(C(C)(C)C)cc2)cc1[N+](=O)[O-] yielded an inhibition of 7.14%. Cc1cc(C)cc(OCC(=O)NNC(=O)c2cc3ccccc3oc2=O)c1 gave an inhibition of -2.78%. With CC[C@]12c3[nH]c4ccc(Cl)cc4c3CCN1C(=O)[C@@H](CC(=O)NCCCOC)C[C@@H]2C(=O)N1CCN(C(=O)c2ccco2)CC1 the inhibition was -13.8%. In the case of COc1cc(CNC2CCCCC2)c(Br)cc1OC1CCCC1, the inhibition is reported as -10.3%. Compound O=C(N/N=C/c1ccc(Cl)cc1)c1nc2ccc([N+](=O)[O-])cc2c(=O)[nH]1 has an inhibition of -8.55%. For Cc1ccc(C(=O)Nc2nnc(C3=COCCO3)o2)cc1C, the inhibition was -6.48%. Work on Cc1ccc(NC(=O)CCOc2ccccc2)cc1S(=O)(=O)Nc1ccccc1Cl yielded an inhibition of -5.34%. With O=C1C=C(c2cccc(Cl)c2)C[C@@H](c2ccc(F)cc2)C1 the inhibition was 37.3% (active). For COc1ccc(S(=O)(=O)N(C)C[C@H]2Oc3ccc(NS(=O)(=O)c4cccs4)cc3CC(=O)N([C@H](C)CO)C[C@H]2C)cc1, the inhibition was 3.49%. Cc1ccc(S(=O)(=O)NCCSC(C)(C)C)cc1 showed an inhibition of 6.35%. In the case of COc1ccc(-c2[nH]ncc2CN(C)Cc2cccnc2)c(F)c1, the inhibition is reported as -16.1%. For COc1ccc(NS(=O)(=O)c2cc(NC(=O)CC(=O)c3ccc([N+](=O)[O-])cc3)ccc2C)cc1, the inhibition was -17.8%. CC(=O)c1nn(-c2ccc(C)cc2)cc1C(=O)c1cccc(Br)c1 was tested, and the inhibition was -6.55%. CC1CCN(c2ccc([N+](=O)[O-])cc2C(N)=O)CC1 was tested, and the inhibition was -4.82%. O=C(O)CCC(=O)Nc1ccc(OCC2CCCO2)cc1 (configuration not stated) was tested, and the inhibition was -5.22%. In the case of CCOc1ccc(OCC)c(NC(=O)CCS(=O)(=O)c2ccc(C)cc2)c1, the inhibition is reported as -14.3%. With COc1ccccc1N1CCN(C(=O)CCS(=O)(=O)c2ccc3c(c2)NC(=O)C(C)S3)CC1 (configuration not stated) the inhibition was -17.3%. Cn1cc(-c2ccccc2)cc(C#N)c1=O was tested, and the inhibition was -0.186%. CCCC(=O)N1CCN(c2nnc(-c3ccc(C)cc3)c3ccccc23)CC1 was tested, and the inhibition was -23.6%. With COc1ccc(N(C)C(=O)C2CCN(S(=O)(=O)c3cccc4nsnc34)CC2)cc1 the inhibition was -10.1%. CCn1nnnc1SCC(=O)Nc1ccc(N(C)C)cc1 was tested, and the inhibition was -8.46%. With N#Cc1cc([N+](=O)[O-])ccc1Oc1cccc(/C=N/NC(=O)c2ccc(Cl)cc2)c1 the inhibition was 65.3% (active). In the case of CCCCNC(=O)C1(c2ccc(OC)cc2)CCOCC1, the inhibition is reported as -4.05%. For CCCCCC1CC(COc2ccccc2)OC1=O (configuration not stated), the inhibition was 44.8% (active). O=C(CCCOc1ccccc1)NCc1ccco1 gave an inhibition of -2.34%. With O=C1C=C(c2cccc(Cl)c2O)C[C@@H](c2ccc(F)cc2)C1 the inhibition was -5.55%. For C/C=N/N(c1ccccc1)c1ccccc1, the inhibition was -15.2%. For O=S(=O)(O)c1cc2onnc2c2ccccc12, the inhibition was -19.4%. CN(Cc1ccccc1F)C(=O)C(Cc1ccccc1)NC(=O)c1ccccc1 (configuration not stated) was tested, and the inhibition was -5.25%. Cc1ccc(C(c2sc3nc(C)nn3c2O)N2CCN(c3ccc(F)cc3)CC2)cc1 (configuration not stated) showed an inhibition of -4.54%. Compound CCNC(=O)N1CCCC(C(=O)c2ccc(-c3ccccc3)cc2)C1 (configuration not stated) has an inhibition of -11%. Work on O=C(NCC(=O)N(Cc1cccs1)C(C(=O)NC1CCCCC1)c1ccco1)c1cccs1 (configuration not stated) yielded an inhibition of -5.29%. With CC1=C(C(=O)Nc2cc(C)ccn2)C(c2cnn(C)c2)C2=C(CC(c3ccccc3)CC2=O)N1 (configuration not stated) the inhibition was -10.4%. For COc1ccc(OC)c(NC(=O)COC(=O)Cc2ccsc2)c1, the inhibition was 7.79%. CC1(C)Oc2ccc(C(=O)N3CCOCC3)cc2N(CC(=O)Nc2ccccc2)C1=O was tested, and the inhibition was -16.2%. COc1ccc(S(=O)(=O)NCC2CCCN(C(=O)c3occc3C)C2)cc1 (configuration not stated) showed an inhibition of -11.7%. Work on CC(CNC(=O)Cn1cnc2c(OCc3ccccc3)ncnc21)c1ccccc1 (configuration not stated) yielded an inhibition of -13.2%. CSC1=N/C(=C\C=C\c2cccs2)C(=O)S1 was tested, and the inhibition was 93.4% (active). For CC(C)CC(COCc1ccc(Cl)cc1)N1CCN(C(=O)c2ccc(C(F)(F)F)cc2)CCC1=O (configuration not stated), the inhibition was -5.2%. O=C(CSc1nnc(-c2cccnc2)n1CCc1ccccc1)NCc1ccccc1 showed an inhibition of -11.6%. With COC(=O)Cc1csc(/N=C/c2c(O)n(-c3cccc(C(F)(F)F)c3)c(=O)c3ccccc23)n1 the inhibition was -13%. O=C(NCc1cccc(Cl)c1)C1CCC(=O)N(C2CC2)C1 (configuration not stated) was tested, and the inhibition was 0.749%. Work on C/C(=N\NS(=O)(=O)c1cccc([N+](=O)[O-])c1)c1cc2ccccc2o1 yielded an inhibition of 12.7%. Compound Cc1cc(C)cc(NC(=O)N(C)Cc2ccccc2)c1 has an inhibition of -16%. COc1ccc(/C(N)=N/OC(=O)CCCc2ccccc2)cc1 gave an inhibition of 12.9%. Compound CCc1cccc(NC(=O)CCCN2C(=O)C(c3ccccc3)Oc3cccnc32)c1 (configuration not stated) has an inhibition of -6.79%. Work on CN1CCN(S(=O)(=O)c2ccc(Nc3ccc(F)cc3)nc2)CC1 yielded an inhibition of 4.04%. With NS(=O)(=O)c1ccc(NC(=S)N2CCCC2)cc1 the inhibition was 9.11%. In the case of CN(C)c1nnnn1-c1ccc(Cl)cc1, the inhibition is reported as -0.634%. COc1ccc(Cl)cc1C(=O)OCC(=O)NCc1cccs1 showed an inhibition of -17.2%. In the case of CCOC(=O)c1cc2cc3ccccc3cc2oc1=O, the inhibition is reported as 65.9% (active). Work on CCn1c(SCC(=O)Nc2ccc(OC)c(OC)c2)nnc1-c1c[nH]c2ccccc12 yielded an inhibition of -5.34%.
